Data published in the supplement of paper PMC12494721.
Counter-ions that a name gives are not always drawn.

What was measured:
Conditions in all cases: incubation time: 27 h, anaerobic, 37 °C;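 for the amine columns active = adjusted P below 0.05 in both replicates with a change the same way and a mean fold change under 0.8 or over 1.25; inactive = the rest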
[1] = system: Clostridium sporogenes DSM 1664; test: growth (OD595) fold change vs plate DMSO controls (fold change (ratio)); higher = more growth
Outline: (§1)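 Growth is calculated as fold change against the median of the DMSO control wells on each plate. Readings at 595 nm from anaerobic mGAM cultures (96-well, 27 h, 37 °C) were blank-subtracted, background-corrected with 20 µM compound solutions in water, and converted to OD by a calibration factor of 5. Fold changes above 1.5 were recorded as NA, and results are means of 2 biological replicates.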

Escherichia coli IAI1 [2] = test: as above
Outline: as §1

[3] = system: Klebsiella aerogenes DSM 30053; test: as above
Outline: as §1

[4] = system: Ruminococcus gnavus DSM 108212; test: as above
Outline: as §1

[5] = system: Klebsiella aerogenes DSM 30053; test: fold change of Histamine concentration vs plate DMSO controls (fold change (ratio)); higher = more amine produced, active = hit call of the paper (significant change in both replicates, either direction)
Outline: (§2)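 Amine values are fold changes relative to DMSO-only wells on the same plate. They derive from 27 h, 37 °C anaerobic mGAM cultures of four gut bacterial strains in 80 µL wells, dosed at 20 µM final, or 50 µM final for sweeteners. Extraction of the whole culture, LC–triple-quadrupole MS in dynamic MRM mode, external calibration curves and within-batch drift correction were used, with 2 biological replicates averaged.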

[6] = system: Clostridium sporogenes DSM 1664; test: fold change of Tryptamine concentration vs plate DMSO controls (fold change (ratio)); higher = more amine produced, active = hit call of the paper (significant change in both replicates, either direction)
Outline: as §2

[7] = system: Ruminococcus gnavus DSM 108212; test: as above
Outline: as §2

Escherichia coli IAI1 [8] = test: fold change of Putrescine concentration vs plate DMSO controls (fold change (ratio)); higher = more amine produced, active = hit call of the paper (significant change in both replicates, either direction)
Outline: as §2

[9] = system: Klebsiella aerogenes DSM 30053; test: as above
Outline: as §2

Escherichia coli IAI1 [10] = test: fold change of Cadaverine concentration vs plate DMSO controls (fold change (ratio)); higher = more amine produced, active = hit call of the paper (significant change in both replicates, either direction)
Outline: as §2

[11] = system: Klebsiella aerogenes DSM 30053; test: as above
Outline: as §2

[12] = system: Ruminococcus gnavus DSM 108212; test: fold change of 2-Phenylethylamine concentration vs plate DMSO controls (fold change (ratio)); higher = more amine produced, active = hit call of the paper (significant change in both replicates, either direction)
Outline: as §2

Row | Compound | growth [1] | growth (Escherichia coli IAI1 [2]) | growth [3] | growth [4] | fold change of Histamine concentration [5] | fold change of Tryptamine concentration [6] | fold change of Tryptamine concentration [7] | fold change of Putrescine concentration (Escherichia coli IAI1 [8]) | fold change of Putrescine concentration [9] | fold change of Cadaverine concentration (Escherichia coli IAI1 [10]) | fold change of Cadaverine concentration [11] | fold change of 2-Phenylethylamine concentration [12]
1 | COc1cc2c(cc1OC)C(=O)C(CC1CCN(Cc3ccccc3)CC1)C2 (stereo not given) [Donepezil hydrochloride] (20 µM) | 1.2 | 1.23 | 1.02 | 0.917 | 1.53 (inactive) | 0.947 (inactive) | 1.03 (inactive) | 1.24 (inactive) | 2.04 (inactive) | 0.981 (inactive) | 1.21 (inactive) | 1.08 (inactive)
2 | Clc1ccc(CSC(Cn2ccnc2)c2ccc(Cl)cc2Cl)cc1 (stereo not given) [Sulconazole nitrate] (20 µM) | 0.862 | 1.05 | 0.995 | 0.423 | 0.872 (inactive) | 1 (inactive) | 0.434 (active) | 0.922 (inactive) | 0.96 (inactive) | 0.499 (inactive) | 1.01 (inactive) | 0.667 (active)
3 | O=C(Cn1cnnn1)N[C@@H]1C(=O)N2C(C(=O)O)=C(CSc3nncs3)CS[C@H]12 [Ceftezole] (20 µM) | 0 | 0.855 | 1.05 | 0.188 | 0.895 (inactive) | 0.0131 (active) | 0.114 (active) | 0.749 (inactive) | 0.967 (inactive) | 1.61 (inactive) | 1.04 (inactive) | 0.105 (active)
4 | CCCOc1ccc(C(=O)OCCN(CC)CC)cc1N [Proparacaine hydrochloride] (20 µM) | 1.19 | 1.08 | 1.14 | 1.03 | 0.892 (inactive) | 1.09 (inactive) | 1.08 (inactive) | 1.13 (inactive) | 0.98 (inactive) | 0.971 (inactive) | 1.04 (inactive) | 1.14 (inactive)
5 | O=C(CCCCCCC(=O)Nc1ccccc1)NO [Vorinostat] (20 µM) | 0.808 | 1.07 | 0.974 | 1.04 | 1.17 (inactive) | 0.962 (inactive) | 1.05 (inactive) | 1.11 (inactive) | 0.99 (inactive) | 0.99 (inactive) | 0.967 (inactive) | 1.1 (inactive)
6 | Nc1ccc(/N=N/c2ccccc2)c(N)n1 [Phenazopyridine hydrochloride] (20 µM) | 1.12 | 0.985 | 0.982 | 1.06 | 0.998 (inactive) | 0.991 (inactive) | 1.02 (inactive) | 0.969 (inactive) | 0.986 (inactive) | 1.02 (inactive) | 0.994 (inactive) | 0.969 (inactive)
7 | Nc1ccc(S(=O)(=O)Nc2ccnn2-c2ccccc2)cc1 [Sulfaphenazole] (20 µM) | 1.01 | 1.11 | 1.04 | 1.11 | 0.99 (inactive) | 0.977 (inactive) | 0.994 (inactive) | 1.04 (inactive) | 1.03 (inactive) | 1.04 (inactive) | 1.02 (inactive) | 0.95 (inactive)
8 | COC(=O)Nc1nc2cc(C(=O)c3cccs3)ccc2[nH]1 [Nocodazole] (20 µM) | 0.969 | 1.01 | 1.02 | 1.05 | 0.98 (inactive) | 0.968 (inactive) | 0.999 (inactive) | 0.977 (inactive) | 1 (inactive) | 0.996 (inactive) | 1.03 (inactive) | 1.03 (inactive)
9 | CNNCc1ccc(C(=O)NC(C)C)cc1 [Procarbazine hydrochloride] (20 µM) | 1.03 | 1.07 | 1.02 | 1.27 | 1.05 (inactive) | 1.02 (inactive) | 1.03 (inactive) | 1.02 (inactive) | 0.983 (inactive) | 0.984 (inactive) | 1 (inactive) | 1.06 (inactive)
10 | CCc1oc2ccccc2c1C(=O)c1cc(Br)c(O)c(Br)c1 [Benzbromarone] (20 µM) | 0.813 | 0.959 | 0.986 | 0.873 | 0.958 (inactive) | 0.706 (active) | 0.722 (active) | 0.989 (inactive) | 0.994 (inactive) | 1.04 (inactive) | 0.998 (inactive) | 0.763 (active)
11 | CC(=O)Nc1nnc(S(N)(=O)=O)s1 [Acetazolamide] (20 µM) | 1.04 | 0.95 | 1.04 | 0.746 | 1.04 (inactive) | 0.973 (inactive) | 1.02 (inactive) | 0.965 (inactive) | 1.06 (inactive) | 0.971 (inactive) | 1.11 (inactive) | 1.09 (inactive)
12 | C[C@@H]1C[C@H]2[C@@H]3C[C@H](F)C4=CC(=O)C=C[C@]4(C)[C@@]3(F)[C@@H](O)C[C@]2(C)[C@@]1(O)C(=O)CO [Flumethasone] (20 µM) | 1.02 | 1 | 1.01 | 1.2 | 0.997 (inactive) | 0.979 (inactive) | 1.01 (inactive) | 0.991 (inactive) | 0.989 (inactive) | 1.04 (inactive) | 0.991 (inactive) | 0.972 (inactive)
13 | COc1cc2nc(N3CCN(C(=O)C4CCCO4)CC3)nc(N)c2cc1OC (stereo not given) [Terazosin hydrochloride] (20 µM) | 1.07 | 1.02 | 1 | 0.977 | 1.08 (inactive) | 1.03 (inactive) | 0.952 (inactive) | 0.936 (inactive) | 1.03 (inactive) | 1 (inactive) | 1.01 (inactive) | 0.948 (inactive)
14 | CCCCc1ccc2[nH]c(NC(=O)OC)nc2c1 [Parbendazole] (20 µM) | 1.04 | 1.04 | 1.02 | 1.25 | 1.11 (inactive) | 0.953 (inactive) | 0.998 (inactive) | 0.98 (inactive) | 1.07 (inactive) | 0.981 (inactive) | 1.03 (inactive) | 1.02 (inactive)
15 | CC(C)[C@H](N)C(=O)OCCOCn1cnc2c(=O)nc(N)[nH]c21 [Valacyclovir hydrochloride] (20 µM) | 1.06 | 0.958 | 0.98 | 0.538 | 1.09 (inactive) | 0.989 (inactive) | 1.02 (inactive) | 0.954 (inactive) | 1.03 (inactive) | 0.987 (inactive) | 0.999 (inactive) | 0.997 (inactive)
16 | CC(C)C[C@H](NC(=O)[C@@H](O)[C@H](N)Cc1ccccc1)C(=O)O [Ubenimex] (20 µM) | 1.02 | 0.971 | 0.969 | 0.332 | 0.887 (inactive) | 1.15 (inactive) | 0.148 (active) | 1.04 (inactive) | 0.95 (inactive) | 0.936 (inactive) | 0.973 (inactive) | 0.168 (active)
17 | CC(=O)[C@H]1CC[C@H]2[C@@H]3CCC4=CC(=O)CC[C@]4(C)[C@H]3CC[C@]12C [Progesterone] (20 µM) | 1.08 | 1.02 | 1.05 | 0.651 | 0.893 (inactive) | 1.04 (inactive) | 0.981 (inactive) | 1.07 (inactive) | 0.961 (inactive) | 1.03 (inactive) | 1.02 (inactive) | 0.95 (inactive)
18 | O=C1CCc2cc(OCCCCc3nnnn3C3CCCCC3)ccc2N1 [Cilostazol] (20 µM) | 1.06 | 0.963 | 0.98 | 0.879 | 1.04 (inactive) | 1.02 (inactive) | 0.994 (inactive) | 1.01 (inactive) | 1.03 (inactive) | 1.03 (inactive) | 0.995 (inactive) | 0.936 (inactive)
19 | CN1CCOC(c2ccccc2)c2ccccc2C1 (stereo not given) [Nefopam hydrochloride] (20 µM) | 1.09 | 1 | 0.963 | 1.09 | 0.855 (inactive) | 1.1 (inactive) | 1.02 (inactive) | 1.03 (inactive) | 0.94 (inactive) | 0.943 (inactive) | 1.03 (inactive) | 1.03 (inactive)
20 | CCOC(=O)[C@H](CCc1ccccc1)N[C@H]1CCc2ccccc2N(CC(=O)O)C1=O [Benazepril hydrochloride] (20 µM) | 1.03 | 1 | 1 | 1.02 | 1 (inactive) | 1.06 (inactive) | 1.02 (inactive) | 0.997 (inactive) | 0.981 (inactive) | 0.989 (inactive) | 1.02 (inactive) | 1.01 (inactive)
21 | CS(=O)(=O)OCCCCOS(C)(=O)=O [Busulfan] (20 µM) | 0.951 | 1.07 | 0.991 | 1.09 | 0.992 (inactive) | 1.04 (inactive) | 1.11 (inactive) | 1.08 (inactive) | 0.962 (inactive) | 1.04 (inactive) | 1.04 (inactive) | 1.09 (inactive)
22 | CCOc1ccccc1OC(c1ccccc1)C1CNCCO1 (stereo not given) [Reboxetine mesylate] (20 µM) | 1.03 | 1.16 | 1.07 | 1.08 | 1.01 (inactive) | 0.997 (inactive) | 1.04 (inactive) | 1.03 (inactive) | 1.01 (inactive) | 0.926 (inactive) | 1 (inactive) | 1.03 (inactive)
23 | CNC(=C[N+](=O)[O-])NCCSCc1ccc(CN(C)C)o1 [Ranitidine hydrochloride] (20 µM) | 1.07 | 1.01 | 1.07 | 1.47 | 0.953 (inactive) | 1.05 (inactive) | 0.99 (inactive) | 0.996 (inactive) | 1.01 (inactive) | 1.03 (inactive) | 1.02 (inactive) | 0.984 (inactive)
24 | CCN1CCCC(OC(=O)C(c2ccccc2)c2ccccc2)C1 (stereo not given) [Piperidolate hydrochloride] (20 µM) | 1.1 | 1.01 | 0.987 | 0.893 | 1.02 (inactive) | 1.07 (inactive) | 1.01 (inactive) | 1.02 (inactive) | 1 (inactive) | 1.02 (inactive) | 0.993 (inactive) | 1.06 (inactive)
25 | Cc1ncc([N+](=O)[O-])n1CCO [Metronidazole] (20 µM) | 0.00188 | 1.04 | 1.02 | 0.0847 | 0.975 (inactive) | 0.011 (active) | 0.0917 (active) | 0.94 (inactive) | 1.05 (inactive) | 0.997 (inactive) | 1.1 (inactive) | 0.0796 (active)
